# Source: PubChem BioAssay (EPA / NIEHS)
# Records with an inconclusive call do not appear. Activity calls are given as the source filed them. How the source made its calls, unless noted: active means hit-call score of the fitted dose curve at least 0.9, where 1 is the maximum; inactive means score below 0.9.
# Tests used:
# [1] = CCTE_Shafer_MEA_acute_spike_number: CCTE's Neural Acute Assay for Total Number of Spikes, Shafer Lab (AID 2284008);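 further: curve fitted for decrease in spike count so AC50 reflects inhibitors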
# Summary of the method: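 Using an adaptive detector set to 8x rms noise, spikes were counted in 40-min windows before and after compound addition (0.03-40 uM) to rat cortical networks at 37 C; the well-level change from baseline was analysed relative to DMSO.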
# [2] = CCTE_Shafer_MEA_acute_burst_number: CCTE's Neural Acute Assay for Single-Electrode Bursts, Shafer Lab (AID 2284013)
# Summary of the method: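 Primary rat cortical neurons on 16-electrode MEA wells, DIV 13 or 15, exposed to compound (0.03-40 uM; ≥3 wells); 40-min recordings at 37 C before and after treatment. Burst count expressed as percent change from baseline, DMSO as negative control.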
# [3] = CCTE_Shafer_MEA_acute_burst_duration_mean: CCTE's Neural Acute Assay for Mean Burst Duration, Shafer Lab (AID 2284014);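 further: hits are decreases in mean burst duration relative to DMSO controls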
# Summary of the method: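 Mean burst duration was compared between a 40 min baseline and a 40 min recording in the presence of compound (0.03-40 uM, 37 C), giving percent change per well. Cultures were rat cortical neurons at DIV 13 or 15; wells needed ≥10 active electrodes.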
# [4] = CCTE_Shafer_MEA_acute_per_burst_spike_number_mean: CCTE's Neural Acute Assay for Average Number of Spikes Per Burst, Shafer Lab (AID 2284015);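 further: hits are decreases in mean spikes per burst versus baseline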
# Summary of the method: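 Primary rat cortical neurons on 48-well MEA plates, treated on DIV 13 or 15 at 0.03-40 uM. Spontaneous activity recorded 40 min before and 40 min after compound at 37 C; percent change in mean spikes per single-electrode burst per well, fitted in the loss direction versus DMSO.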
# [5] = CCTE_Shafer_MEA_acute_interburst_interval_mean: CCTE's Neural Acute Assay for Mean Interburst Interval, Shafer Lab (AID 2284016);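 further: percent change of mean interburst interval versus each well's own pre-dose baseline; curves fitted for decrease in interburst interval relative to DMSO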
# Summary of the method: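 Primary rat cortical neurons on 16-electrode MEA wells were recorded 40 min at baseline on DIV 13 or 15, then 40 min after compound (0.03-40 uM), at 37 C. Value is percent change in mean interburst interval per well, DMSO as negative control.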
# [6] = CCTE_Shafer_MEA_acute_burst_percentage_mean: CCTE's Neural Acute Assay for Percentage of Spikes in a Burst, Shafer Lab (AID 2284017);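 further: curve fitted for loss of signal so potency reflects decreased burst percentage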
# Summary of the method: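 Primary rat cortical neurons on 16-electrode MEA wells; 40 min baseline recorded at DIV 13 or 15, then 40 min after compound (0.03-40 uM) at 37 C. Well-mean fraction of spikes in single-electrode bursts; percent change from baseline, DMSO as negative control.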
# [7] = CCTE_Shafer_MEA_acute_burst_percentage_std: CCTE's Neural Acute Assay for Standard Deviation of Burst Percentage, Shafer Lab (AID 2284018);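 further: fitted in the negative direction so actives lower burst percentage SD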
# Summary of the method: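 Value is percent change from baseline in the across-electrode SD of spikes-in-bursts percentage, wells with >/= 10 active electrodes. Acute 40-min exposure to 0.03-40 uM on DIV 13 or 15 rat cortical cultures, recorded at 37 C after 40-min baseline.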
# [8] = CCTE_Shafer_MEA_acute_per_network_burst_spike_number_mean: CCTE's Neural Acute Assay for Average Number of Spikes in a Network Burst, Shafer Lab (AID 2284019);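 further: curve fitted for loss of signal so actives reduce spikes per network burst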
# Summary of the method: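 Percent change from baseline in mean spikes per network burst, spikes detected at 8x rms noise. Each compound at 0.03-40 uM in at least three wells of rat cortical cultures, recorded 40 min before and 40 min during exposure.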
# [9] = CCTE_Shafer_MEA_acute_per_network_burst_spike_number_std: CCTE's Neural Acute Assay for Standard Deviation of Number of Spikes in a Network Burst, Shafer Lab (AID 2284020);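 further: fitted for decrease in spike-number SD versus DMSO so actives lower it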
# Summary of the method: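 Endpoint: percent change from 40 min baseline in standard deviation of spikes per network burst, after 40 min compound exposure (0.03-40 uM, 37 C). Cortical rat neurons on MEA at DIV 13 or 15; spikes detected at 8x rms noise, 300-5000 Hz band-pass.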
# [10] = CCTE_Shafer_MEA_acute_per_network_burst_electrodes_number_mean: CCTE's Neural Acute Assay for Mean Number of Electrodes in a Network Burst, Shafer Lab (AID 2284021);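 further: curves fitted for decreases only so hits reduce electrodes per burst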
# Summary of the method: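 Percent change from baseline in average electrode count per network burst, rat cortical cultures on 48-well MEAs; 40-min recordings each side of exposure, DIV 13 or 15; threshold 8x rms noise; DMSO as negative control.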
# [11] = CCTE_Shafer_MEA_acute_network_burst_percentage: CCTE's Neural Acute Assay for Percentage of Network Bursts, Shafer Lab (AID 2284022);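 further: curves fitted for loss so actives lower network burst percentage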
# Summary of the method: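 On DIV 13 or 15, at least three wells of rat cortical neurons per compound are dosed at 0.03-40 uM. Spontaneous firing is detected at 8x rms noise for 40 min before and after dosing at 37 C. The percent change in network-burst spike share is reported.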
# [12] = CCTE_Shafer_MEA_acute_cross_correlation_area: CCTE's Neural Acute Assay for Area of Cross Correlation, Shafer Lab (AID 2284024);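 further: area under pooled inter-electrode spike cross-correlation near zero lag as percent change from own baseline; curves fitted for loss of cross-correlation area so actives lower synchrony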
# Summary of the method: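 Extracellular recordings from cultured rat cortical neurons measure network synchrony as cross-correlation area; each well's post-compound value (0.03-40 uM, 40 min) is compared with its own 40 min baseline to give percent change.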
# [13] = CCTE_Shafer_MEA_acute_cross_correlation_HWHM: CCTE's Neural Acute Assay for Cross Correlation at Half Width at Half Maximum, Shafer Lab (AID 2284026);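 further: spontaneous network firing of rat primary cortical neurons on multiwell microelectrode arrays; percent change per well from pre-dose baseline in spike cross-correlogram half width; hits are a decrease in cross-correlogram half width relative to DMSO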
# Summary of the method: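 Percent change in cross-correlogram half width at half maximum, narrower meaning more synchrony, was derived per well from paired 40-min recordings before and during exposure to 0.03-40 uM compound in rat cortical cultures at 37 C.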
# [14] = CCTE_Shafer_MEA_acute_synchrony_index: CCTE's Neural Acute Assay for Synchrony, Shafer Lab (AID 2284027);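 further: network synchrony index of spontaneous spiking in primary rat cortical neurons on MEAs; fitted for loss of signal so actives lower synchrony relative to DMSO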
# Summary of the method: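 Plates equilibrated 20 min at 37 C, baseline recorded 40 min, compound (0.03-40 uM) added, then 40 min more recorded. Cells: primary rat cortical neurons, DIV 13 or 15. Per-well synchrony index change analysed in negative direction against DMSO.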
# [15] = CCTE_Shafer_MEA_dev_firing_rate_mean: CCTE's Neural Network Formation Assay for Mean Firing Rate, Shafer Lab (AID 2284031);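 further: curve fitted for loss of firing so AC50 reflects decreased mean firing rate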
# Summary of the method: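 Steps: seed rat cortical cells (1.5 x 10^5/well) with laminin on PEI-coated MEA; dose day 0; record DIV 5/7/9/12, full media and compound exchange after DIV 5 and 9 recordings; compute well-mean firing rate AUC.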
# [16] = CCTE_Shafer_MEA_dev_per_burst_spike_percent: CCTE's Neural Network Formation Assay for Percent of Spikes in a Burst, Shafer Lab (AID 2284032);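 further: fitted as a decrease in burst spike percentage below DMSO baseline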
# Summary of the method: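 Value is trapezoidal AUC over recordings on days 5, 7, 9 and 12 of the well-mean fraction of spikes falling in single-electrode bursts; rat cortical cultures exposed continuously from plating, treatment renewed DIV 5 and 9, fitted downward against DMSO.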
# [17] = CCTE_Shafer_MEA_dev_active_electrodes_number: CCTE's Neural Network Formation Assay for Number of Active Electrodes, Shafer Lab (AID 2284040; active means hit-call score of the fitted dose curve at least 0.9, where 1 is the maximum;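 further: potency for loss of active electrodes versus DMSO so lower counts are hits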)
# Summary of the method: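 Counts electrodes per well firing at least 5 spikes/min, recorded on days 5, 7, 9 and 12 in rat cortical cultures dosed continuously from plating (treatment refreshed DIV 5, 9). Value is the area under the curve over recordings, fitted downward relative to DMSO.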
# [18] = CCTE_Shafer_MEA_dev_burst_rate: CCTE's Neural Network Formation Assay for Burst Rate, Shafer Lab (AID 2284042)
# Summary of the method: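 Rat primary cortical cultures on PEI/laminin MEA; compound from plating, re-dosed at DIV 5, 9 media change. Single-electrode bursts/recording length, well mean of active electrodes; AUC over DIV 5–12 recordings; loss-of-signal vs DMSO.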
# [19] = CCTE_Shafer_MEA_dev_bursting_electrodes_number: CCTE's Neural Network Formation Assay for Number of Bursting Electrodes, Shafer Lab (AID 2284043; active means hit-call score of the fitted dose curve at least 0.9, where 1 is the maximum;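 further: potency is for loss of bursting electrodes relative to DMSO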)
# Summary of the method: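 Number of electrodes reaching ≥1 burst every 2 min was recorded at DIV 5, 7, 9 and 12 and collapsed as trapezoidal area under the curve. Cultures were rat cortical neurons on MEA plates, dosed continuously from plating with medium and treatment refreshed on DIV 5 and 9.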
# [20] = CCTE_Shafer_MEA_dev_per_burst_interspike_interval: CCTE's Neural Network Formation Assay for Burst Interspike Interval, Shafer Lab (AID 2284044)
# Summary of the method: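 Spontaneous activity of maturing rat cortical networks is recorded on DIV 5, 7, 9 and 12 under chronic compound exposure beginning at plating. Endpoint: burst interspike interval well-mean, collapsed into trapezoidal AUC and fitted in the negative direction relative to DMSO.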
# [21] = CCTE_Shafer_MEA_dev_burst_duration_mean: CCTE's Neural Network Formation Assay for Mean Burst Duration, Shafer Lab (AID 2284045)
# Summary of the method: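 Mean single-electrode burst duration (first to last spike), averaged over bursting electrodes per well, then integrated as area-under-curve across recordings at days 5, 7, 9 and 12. Rat cortical cultures on MEAs, compound present from plating, refreshed at feeds.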
# [22] = CCTE_Shafer_MEA_dev_interburst_interval_mean: CCTE's Neural Network Formation Assay for Mean Interburst Interval, Shafer Lab (AID 2284046);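 further: well-mean interburst interval of bursting electrodes as AUC over four recording days; curve fitted for decrease in interburst interval relative to DMSO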
# Summary of the method: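 Rat cortical neurons, 1.5 x 10^5 cells/well, 48-well MEA; compound from day 0 through DIV 12, media and treatment renewed DIV 5/9. Recordings DIV 5, 7, 9, 12; well-mean interburst interval → trapezoidal AUC, loss direction vs DMSO.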
# [23] = CCTE_Shafer_MEA_dev_inter_network_spike_interval_mean: CCTE's Neural Network Formation Assay for Mean Inter-network Spike Interval, Shafer Lab (AID 2284047)
# Summary of the method: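 Primary rat cortical neurons on PEI-coated 48-well MEAs (16 electrodes/well) were exposed from plating day 0 to DIV 12, with dosing renewed at DIV 5 and 9. Recordings at DIV 5, 7, 9, 12 were collapsed by trapezoidal AUC, loss-of-signal fit vs DMSO.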
# [24] = CCTE_Shafer_MEA_dev_network_spike_peak: CCTE's Neural Network Formation Assay for Mean Number of Electrodes in Network Spike, Shafer Lab (AID 2284049);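 further: fitted for loss of signal meaning fewer electrodes in network spikes than DMSO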
# Summary of the method: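 Rat cortical primary culture, 1.5 x 10^5 cells/well, 48-well MEA (16 electrodes/well). Dosing day 0 through DIV 12, full media/compound exchange DIV 5, 9. AxIS adaptive spike detection; AUC over days 5/7/9/12; loss-of-signal vs DMSO.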
# [25] = CCTE_Shafer_MEA_dev_spike_duration_mean: CCTE's Neural Network Formation Assay for Mean Spike Duration, Shafer Lab (AID 2284051);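 further: mean network spike duration pooled as area under curve over DIV 5 to 12 recordings; potency for a decrease in mean network spike duration versus DMSO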
# Summary of the method: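 Rat cortical primary cultures, 48-well MEA (16 electrodes/well); compound from plating, renewed DIV 5, 9. Network spike duration (AxIS adaptive detector) recorded DIV 5/7/9/12, combined as trapezoidal AUC; loss direction vs DMSO.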
# [26] = CCTE_Shafer_MEA_dev_network_spike_duration_std: CCTE's Neural Network Formation Assay for Standard Deviation of Network Spike Duration, Shafer Lab (AID 2284052);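 further: hits are decreases in network spike duration SD versus DMSO vehicle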
# Summary of the method: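 Rat cortical cultures, 1.5 x 10^5 cells/well, exposed continuously from plating to DIV 12 with media/compound renewal at DIV 5, 9. Spontaneous activity recorded DIV 5/7/9/12, AxIS adaptive spike detector; AUC across days; negative direction vs DMSO.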
# [27] = CCTE_Shafer_MEA_dev_per_network_spike_spike_number_mean: CCTE's Neural Network Formation Assay for Mean Number of Spikes in a Network Spike, Shafer Lab (AID 2284053);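 further: fitted as decrease in spikes per network spike relative to DMSO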
# Summary of the method: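 Rat cortical primary cultures on 48-well MEA; compound from day 0, re-dosed with full media change DIV 5, 9. Recorded DIV 5, 7, 9, 12; spikes in 0.05 s window at network-spike peak ÷ total network spikes; AUC; loss vs DMSO.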
# [28] = CCTE_Shafer_MEA_dev_per_network_spike_spike_percent: CCTE's Neural Network Formation Assay for Percent of Spikes in a Network Spike, Shafer Lab (AID 2284054)
# Summary of the method: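 Metric: fraction of spikes falling in a 0.05 s window at network-spike peaks. Recordings were made on days 5, 7, 9 and 12 and collapsed by trapezoidal AUC. Cultures were rat cortical neurons on MEA plates, dosed continuously from plating, re-dosed at media changes.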
# [29] = CCTE_Shafer_MEA_dev_LDH: CCTE's Lactate Dehydrogenase Assay for Cytotoxicity in the Neural Network Formation Assay, Shafer Lab (AID 2284068; active means hit-call score of the fitted dose curve at least 0.9, where 1 is the maximum;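 further: exposure for twelve days from plating with re-dosing on DIV 5 and 9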)
# Summary of the method: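 Rat cortical primary neurons, MEA culture; dosing day 0–12, full medium plus compound exchange DIV 5, 9. Read-out: LDH enzyme activity, spectrophotometric. DMSO = negative control/baseline; signal loss → cytotoxicity.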
# [30] = CCTE_Shafer_MEA_dev_AB: CCTE's Alamar Blue Assay for Cytotoxicity in the Neural Network Formation Assay, Shafer Lab (AID 2284083; active means hit-call score of the fitted dose curve at least 0.9, where 1 is the maximum;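 further: resazurin reduction fluorescence as viability of cultured neurons; twelve days of exposure from plating with re-dosing on DIV 5 and 9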)
# Summary of the method: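 Rat cortical primary cultures, 1.5 x 10^5 cells/well on MEA; continuous compound exposure over 12 days of network development, re-dosed with full medium change DIV 5 and 9. Alamar Blue fluorescence; loss of signal = cytotoxicity vs DMSO baseline.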
# [31] = CCTE_Shafer_MEA_acute_LDH: CCTE's Lactate Dehydrogenase Assay for Cytotoxicity in the Neural Acute Assay, Shafer Lab (AID 2284086; active means hit-call score of the fitted dose curve at least 0.9, where 1 is the maximum;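 further: active means LDH release rises above DMSO vehicle level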)
# Summary of the method: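 Medium collected from MEA wells of primary rat cortical cultures (DIV 13 or 15) immediately after 40 min chemical exposure is assayed spectrophotometrically for lactate dehydrogenase activity. Endpoint fitted in positive direction versus DMSO.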
# [32] = CCTE_Shafer_MEA_dev_mutual_information_norm: CCTE's Neural Network Formation Assay for Mutual Information Normalization, Shafer Lab (AID 2284091);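 further: mutual information between electrodes summarised as area under curve across four recording days; potency is for a decrease in mutual information relative to DMSO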
# Summary of the method: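 Shared information across electrodes, tracked on days 5, 7, 9 and 12 of network development and collapsed as trapezoidal area under the curve. Rat cortical cultures were treated continuously from plating, with treatment renewed at feeds on DIV 5 and 9; DMSO baseline, negative-direction fit.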
smiles,measurement,setting,value
CC1(C)[C@@H](C=C(Cl)Cl)[C@@H]1C(=O)O[C@@H](C#N)c1ccc(F)c(Oc2ccccc2)c1,AC50,[1],2960 nM (active)
same,outcome,[2],inactive
same,outcome,[3],inactive
same,AC50,[4],842 nM (active)
same,AC50,[5],2350 nM (active)
same,AC50,[6],1950 nM (active)
same,AC50,[7],7770 nM (active)
same,AC50,[8],1280 nM (active)
same,AC50,[9],534 nM (active)
same,AC50,[10],1680 nM (active)
same,AC50,[11],1320 nM (active)
same,AC50,[12],208 nM (active)
same,outcome,[13],inactive
same,AC50,[14],512 nM (active)
same,AC50,[15],5760 nM (active)
same,AC50,[16],15000 nM (active)
same,AC50,[17],10200 nM (active)
same,outcome,[18],inactive
same,AC50,[19],15000 nM (active)
same,outcome,[20],inactive
same,outcome,[21],inactive
same,outcome,[22],inactive
same,outcome,[23],inactive
same,AC50,[24],11800 nM (active)
same,AC50,[25],6210 nM (active)
same,outcome,[26],inactive
same,AC50,[27],5820 nM (active)
same,AC50,[28],15000 nM (active)
same,outcome,[29],inactive
same,outcome,[30],inactive
same,outcome,[31],inactive
same,AC50,[32],2390 nM (active)
